22 molecules from PubChem BioAssay (EPA / NIEHS) can be followed below.

Active and inactive are the calls of the source. How the source made its calls: active means hit-call score of the fitted dose curve at least 0.9, where 1 is the maximum; inactive means score below 0.9.

A short description of test [1]: APR_HepG2_P-H2AX_72hr: Apredica 72-hour HepG2 Assay for H2AX Phosphorylation (AID 2282916).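 Further: phospho-histone H2A.x immunostain intensity per cell marking DNA damage.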 Particulars: imaging, actives raise or lower the signal. In a few lines:
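HepG2; cpd 0.39–200 uM ×10 conc, duplicates; 0.5% DMSO; 72 hr. Fix 3.7% formaldehyde 30 min RT, 0.5% Triton X-100 10 min. Anti-phospho-H2A.x 1:200 + Hoechst 2 ug/mL, 60 min RT; ArrayScan imaging.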

Test [2] is described as follows: APR_HepG2_MitoMembPot_72hr: Apredica 72-hour HepG2 Assay for Mitochondrial Membrane Potential (AID 2282917). Conditions: imaging, actives raise or lower the signal. Put shortly: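 HepG2 cells dosed 72 hr with compound at 0.39–200 uM in duplicate, 0.5% v/v DMSO final. Mitochondria stained with 250 nM MitoTracker Red CMXRos for 30 min before formaldehyde fixation, imaged by high-content fluorescence; bidirectional fit versus DMSO.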

A short description of test [3]: APR_HepG2_MitoticArrest_72hr: Apredica 72-hour HepG2 Assay for Mitotic Arrest (AID 2282918). Particulars: high-content imaging, actives raise or lower the signal. Put shortly:
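Read-out is phospho-histone H3 immunofluorescence with Hoechst nuclear segmentation, imaged at 20x. Human HepG2 liver cells received ten concentrations (0.39–200 uM, final DMSO 0.5% v/v) for 72 hr before fixation. Gain or loss of signal was fitted relative to DMSO.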

Test [4] can be described thus: APR_HepG2_MicrotubuleCSK_72hr: Apredica 72-hour HepG2 Assay for Microtubule CSK Stabilty (AID 2282919). Conditions: HepG2 microtubule cytoskeleton, high-content imaging, actives raise or lower the signal. In a few lines: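 HepG2 cells were exposed 72 hr to compound at 0.39–200 uM in duplicate (0.5% DMSO final), then fixed and permeabilized. Alpha-tubulin immunofluorescence was imaged by high-content microscopy, with bidirectional fitting against DMSO and taxol as positive control.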

A short description of test [5]: APR_HepG2_P-H2AX_24hr: Apredica 24-hour HepG2 Assay for H2AX Phosphorylation (AID 2282920). Conditions: high-content imaging, actives raise or lower the signal. Put shortly:
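HepG2, 24 hr, cpd 0.39–200 uM (10 conc, duplicate), DMSO 0.5% v/v final. Fix 3.7% formaldehyde, Triton X-100 permeabilize, anti-phospho-H2A.x 1:200 + Hoechst 2 ug/mL. Imaged, bidirectional fit vs DMSO.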

Test [6] in a line: APR_HepG2_StressKinase_72hr: Apredica 72-hour HepG2 Assay for Stress Kinase (AID 2282921). Conditions: HepG2 stress kinase (phospho-c-Jun) imaging, actives raise or lower the signal. In a few lines:
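Dose 0.39–200 uM (10 pts, duplicate), 0.5% DMSO; 72 h; fix 3.7% formaldehyde 30 min RT; Triton permeabilize; anti-phospho-c-Jun/Cy3 + Hoechst 60 min RT; image 20x; fit gain/loss vs DMSO.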

Test [7] in a line: APR_HepG2_StressKinase_24hr: Apredica 24-hour HepG2 Assay for Stress Kinase (AID 2282922). Conditions: HepG2 stress kinase (phospho-c-Jun) imaging, actives raise or lower the signal. In a few lines: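 HepG2 cells exposed 24 h to 0.39–200 uM compound in duplicate (0.5% v/v DMSO final). Cells fixed in 3.7% formaldehyde, permeabilized and immunostained for phospho-c-Jun; read by high-content fluorescence imaging, fitted bidirectionally against DMSO.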

Test [8] is described as follows: APR_HepG2_p53Act_72hr: Apredica 72-hour HepG2 Assay for p53 Activation (AID 2282923).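 Further: average cellular p53 protein immunofluorescence intensity in HepG2 cells.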 Conditions: high-content imaging, actives raise or lower the signal. In a few lines:
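10-pt conc. 0.39–200 uM, duplicate, 0.5% DMSO; 72 hr exposure; 3.7% formaldehyde fix, 0.5% Triton perm; sheep anti-p53/Cy5 + Hoechst; ArrayScan 20x, 6 images/well; gain/loss fit vs DMSO.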

Test [9] can be described thus: APR_HepG2_MitoMass_72hr: Apredica 72-hour HepG2 Assay for Mitochondrial Mass (AID 2282924).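 Further: MitoTracker Red CMXRos stain intensity per cell imaged as mitochondrial mass.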 Particulars: high-content imaging, actives raise or lower the signal. Put shortly:
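HepG2 cells dosed 72 hr at 0.39–200 uM (0.5% DMSO), in duplicate. MitoTracker Red CMXRos 250 nM loaded 30 min before formaldehyde fixation; high-content fluorescence imaging, bidirectional fit versus DMSO.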

A short description of test [10]: APR_HepG2_NuclearSize_72hr: Apredica 72-hour HepG2 Assay for Nuclear Size (AID 2282925). Conditions: high-content imaging, actives raise or lower the signal. In a few lines:
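HepG2 cells dosed 72 h at 0.39–200 uM (10 concentrations, duplicate) in 0.5% v/v DMSO final. Fixed, Hoechst 33342-stained nuclei imaged; nuclear diameter measured by automated image analysis. Bidirectional fit versus DMSO.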

The AC50 is the concentration at which the activity in the assay is half-maximal. With `Oc1ccc2c(c1)-c1ccccc1C2`, the AC50 in test [1] was 89 µM (active); in test [2], 106 µM (active); in test [3] it was 80.3 µM (active); in test [5] it was 117 µM (active); in test [8], 47.7 µM (active). Also, the molecule was called inactive in [4], in test [6], in test [7], in [9] and in [10].
Regarding `CCCC(=O)OCC`, the molecule was called inactive in test [1], in test [2], in test [3], in [4], in [5] and in [6]. For the same molecule, the call in test [7], in test [8], in test [9] and in test [10] was inactive.
`NC(=O)NO`: the molecule was classed as inactive in test [1], in [2], in [3], in [4], in test [5] and in test [6]. For the same molecule, the call in test [7], in [8], in test [9] and in test [10] was inactive.
Take `CCCCCCCCCCCCc1ccccc1`: the molecule was called inactive in test [1], in test [2], in [3], in [4], in test [5] and in test [6]. For the same molecule, the molecule was called inactive in test [7], in test [8], in [9] and in test [10].
For the molecule `COc1cccc(-c2ccc(/C=C\CN3CCCCCC3)cc2Cl)c1`, the AC50 was 22.5 µM (active) in [1]; 17.6 µM (active) in test [3]; 48.9 µM (active) in [5]; 32.3 µM (active) in [6]; 69.3 µM (active) in test [7]; 22.5 µM (active) in test [8]. The AC50 in [10] is 62 µM (active). The outcome in [2], in test [4] and in test [9] was inactive.
Turning to `Cc1[nH]cnc1C[C@H]1CCc2c(C)c3ccccc3n2C1=O`, the AC50 in test [1] was 89 µM (active); in [3], 98.8 µM (active); in test [5], 92.8 µM (active); in [6] it was 65 µM (active); in test [7], 100 µM (active); in test [8] it was 95 µM (active). For the same molecule, the AC50 in test [9] is 24.4 µM (active). Further, the call in test [2], in test [4] and in test [10] was inactive.
Turning to `CC(=O)OCCC(C)C`, the molecule was classed as inactive in test [1], in test [2], in [3], in test [4], in [5] and in test [6]. Besides, the molecule was classed as inactive in test [7], in test [8], in [9] and in test [10].
With `Nc1cccc(N)c1`, the outcome in test [1], in [2], in test [3], in test [4], in test [6] and in [7] was inactive. The outcome in test [8], in [9] and in test [10] was inactive. For the same molecule, in [5], the AC50 was 48.3 µM (active).
With `C[C@](N)(Cc1ccc(O)c(O)c1)C(=O)O`, the molecule was classed as inactive in [1], in test [3], in test [4], in [5], in test [6] and in test [7]. Also, the molecule was classed as inactive in test [8], in [9] and in test [10]. Also, the AC50 in [2] is 58.4 µM (active).
For the molecule `Cc1ccc(N)cc1O`, the molecule was called inactive in test [1], in test [3], in [4], in test [5], in [6] and in [7]. Besides, the result in [8], in test [9] and in test [10] was inactive. In [2], the AC50 is 1.02 µM (active).
In the case of `CCOC(=O)COc1ccc2c(c1)CC(NCC(O)c1cccc(Cl)c1)CC2` (centres undefined), the molecule was called inactive in test [2], in test [4], in [6], in test [7], in test [8] and in test [9]. Also, the outcome in test [10] was inactive. Besides, the AC50 is 23.1 µM (active) in test [3] and 23.2 µM (active) in test [5].
As for `COc1ccc(/C=C/S(=O)(=O)NC(=O)c2ccc(C)cc2Cl)cc1`, the AC50 in test [2] is 12.8 µM (active); in test [3] it was 102 µM (active); in [5] it was 106 µM (active); in test [8], 113 µM (active). Besides, the molecule was classed as inactive in test [4], in test [6], in [7], in [9] and in [10].
In the case of `CCc1cc(SCc2sc(-c3ccc(C(F)(F)F)cc3)nc2CN2CCN(c3ccc(OC)cc3)CC2)ccc1OCC(=O)O`, the AC50 in test [1] was 48 µM (active); in test [2] it was 116 µM (active); in test [3], 45 µM (active); in [5], 54.5 µM (active); in test [8], 59 µM (active); in test [9], 33.2 µM (active). For the same molecule, the call in test [4], in test [6], in test [7] and in [10] was inactive.
`On1ccccc1=S`: the outcome in test [2], in [4], in [5], in test [7] and in test [9] was inactive. Moreover, the concentration at half-maximal activity (AC50) in test [3] is 21.5 µM (active); in test [6], 5.96 µM (active); in test [8] it was 8.59 µM (active); in test [10] it was 3.98 µM (active).
As to `COC(=O)CC(=O)OC`, the molecule was called inactive in test [1], in test [2], in test [3], in [4], in [5] and in [6]. Besides, the outcome in [7], in [8], in test [9] and in test [10] was inactive.
With `O=C1CCC(N2C(=O)c3ccccc3C2=O)C(=O)N1` (centres undefined), the result in test [1], in test [2], in [3], in [4], in test [5] and in test [6] was inactive. The outcome in [7], in [8], in test [9] and in test [10] was inactive.
In the case of `CC(=O)c1ccc2c(c1)[C@H](NC(=O)c1ccc(F)cc1)[C@@H](O)C(C)(C)O2`, the result in test [2], in [3], in test [4], in test [5], in test [6] and in test [7] was inactive. For the same molecule, the molecule was called inactive in [8], in test [9] and in test [10].
As to `CNCc1ccc(NC(=O)c2c[nH]c3c2C(=O)CCC3)cc1`, the molecule was classed as inactive in test [1], in [2], in test [3], in test [4], in test [5] and in [6]. Besides, the call in test [7], in test [8], in [9] and in [10] was inactive.
For the molecule `CCCCCCc1ccc(O)cc1O`, the molecule was classed as inactive in test [2], in test [4], in test [6], in test [8], in test [9] and in [10]. Moreover, the AC50 in [3] was 33.7 µM (active); in test [5] it was 101 µM (active); in [7], 158 µM (active).
With `CN(C)c1ccc(Cc2ccc(N(C)C)cc2)cc1`, the result in test [1], in [2], in test [5], in test [6], in [7] and in [8] was inactive. Also, the call in [9] and in [10] was inactive. Moreover, the figures for the AC50 in [3] and in test [4] were 30.7 µM (active) and 37.4 µM (active), respectively.
For `CCNc1ccccc1`, the result in [1], in test [2], in test [3], in [4], in [5] and in test [6] was inactive. Besides, the outcome in [7], in [8], in test [9] and in test [10] was inactive.
Turning to `COCCOCCOCCOC`, the outcome in test [2], in test [3], in test [4], in test [5], in test [6] and in test [7] was inactive. In addition, the molecule was called inactive in [8], in test [9] and in [10].
